PubChem BioAssay (EPA / NIEHS)
Records with an inconclusive call do not appear. Calls of active or inactive are those of the source. How the source made its calls, unless noted: active means hit-call score of the fitted dose curve at least 0.9, where 1 is the maximum; inconclusive means response in the unintended direction; inactive means score below 0.9.

Columns and labels:
[1] = Tanguay_ZF_120hpf_TRUN_legacy: (Legacy) Oregon State University Tanguay Lab 120 Hour Post-fertilization zebrafish Assay for Truncated Body (AID 2283655)
Procedure, shortened: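 Single dechorionated zebrafish embryos received test chemical from 6 hpf in 0.64% DMSO, kept at 28C. At 120 hpf, brightfield inspection noted any truncated body.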

[2] = Tanguay_ZF_120hpf_NC_legacy: (Legacy) Oregon State University Tanguay Lab 120 Hour Post-fertilization zebrafish Assay for Notochord and Tail Malformation (AID 2283656)
Procedure, shortened: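 Binary notochord-distortion calls, made by brightfield inspection, form the read-out; activity is fitted in the positive direction against DMSO. Exposure ran statically from 6 to 120 hpf at 28C with 0.64% DMSO.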

[3] = read-out: ABC Transporter (ABCB1), ABCB1 (gene 5243); assay: CLD_ABCB1_6hr: CellzDirect (CLD) Gene Expression Assay for ABC Transporter (ABCB1) at 6 hours (AID 2283659);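 further: hits raise ABCB1 transcript above the DMSO vehicle baseline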
Procedure, shortened: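 ABCB1 transcript measured by quantitative nuclease protection assay, chemiluminescent read-out, 6 h after dosing human hepatocyte cultures (0.2% DMSO vehicle, daily redosing). Activity fitted as increase over DMSO baseline; cytotoxicity flagged by phase-contrast morphology.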

[4] = read-out: Broad substrate specificity ATP-binding cassette transporter ABCG2 (Homo sapiens) (UniProt Q9UNQ0); assay: CLD_ABCG2_6hr: CellzDirect (CLD) Gene Expression Assay for ABC Transporter (ABCG2) at 6 hours (AID 2283660)
Procedure, shortened: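 ABCG2 mRNA induction measured by qNPA chemiluminescence in human primary hepatocyte cultures, 6 h post-dose. Chemicals tested at several concentrations against a 0.2% DMSO vehicle; positive-direction fit relative to DMSO.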

[5] = read-out: xenobiotic metabolism (CYP2C9), CYP2C9 (gene 1559); assay: CLD_CYP2C9_6hr: CellzDirect (CLD) Gene Expression Assay for xenobiotic metabolism (CYP2C9) at 6 hours (AID 2283664)
Procedure, shortened: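 Readout is qNPA chemiluminescence of CYP2C9 mRNA, taken 6 h after dosing of cultured human liver primary cells at several concentrations. Activity is the increase over 0.2% DMSO baseline. Morphology-based cytotoxicity flagged yes/no.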

[6] = read-out: alkyl and aryl transferase (GSTA2), GSTA2 (gene 2939); assay: CLD_GSTA2_6hr: CellzDirect (CLD) Gene Expression Assay for alkyl and aryl transferase (GSTA2) at 6 hours (AID 2283666)
Procedure, shortened: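 GSTA2 transcript induction at 6 h, quantified by nuclease protection (qNPA) with chemiluminescent detection, in human liver primary hepatocytes exposed to several compound concentrations with 0.2% DMSO as baseline; phase-contrast morphology annotated apparent cytotoxicity.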

[7] = Tanguay_ZF_120hpf_TR_legacy: (Legacy) Oregon State University Tanguay Lab 120 Hour Post-fertilization zebrafish Assay for Touch Response (AID 2283667)
Procedure, shortened: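 Readout is presence or absence of touch response in 120 hpf zebrafish larvae, assessed by brightfield observation after continuous static exposure at 28C. Final vehicle was 0.64% (vol/vol) DMSO.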

[8] = CLD_ACTIN_24hr: CellzDirect (CLD) Gene Expression Assay for Baseline Control (Actin) at 24 hours (AID 2283670)
Procedure, shortened: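 This 24 h qNPA (S1 nuclease protection, chemiluminescence) actin transcript readout in cultured human liver primary cells serves as baseline control. Signal is fitted upward relative to 0.2% DMSO; chemicals tested at multiple concentrations across two donor preparations.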

[9] = read-out: glucuronosyltransferase (UGT1A1), UGT1A1 (gene 54658); assay: CLD_UGT1A1_6hr: CellzDirect (CLD) Gene Expression Assay for glucuronosyltransferase (UGT1A1) at 6 hours (AID 2283672)
Procedure, shortened: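 UGT1A1 mRNA induction, read by quantitative nuclease protection assay, 6 h after dosing primary human hepatocytes (two donors, 0.2% DMSO vehicle). Gain of signal fitted relative to vehicle.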

[10] = read-out: ABC Transporter (ABCB11), ABCB11 (gene 8647); assay: CLD_ABCB11_24hr: CellzDirect (CLD) Gene Expression Assay for ABC Transporter (ABCB11) at 24 hours (AID 2283674; active means hit-call score of the fitted dose curve at least 0.9, where 1 is the maximum; inactive means score below 0.9)
Procedure, shortened: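 ABCB11 transcript was quantified by qNPA chemiluminescence in cultured human liver hepatocytes 24 hours after dosing. Fresh dosing solutions were applied on consecutive days, against a 0.2% DMSO vehicle. Cytotoxicity was noted by phase-contrast morphology.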

[11] = read-out: Cytochrome P450 2B6 (Homo sapiens) (UniProt P20813); assay: CLD_CYP2B6_6hr: CellzDirect (CLD) Gene Expression Assay for xenobiotic metabolism (CYP2B6) at 6 hours (AID 2283677);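 further: actives raise CYP2B6 transcript above DMSO baseline so AC50 marks an inducer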
Procedure, shortened: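 CYP2B6 transcript levels, read by chemiluminescent qNPA, were fitted for increase versus DMSO baseline; cultured human liver hepatocytes from two donor preparations were harvested 6 h after exposure to test chemicals at multiple concentrations.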

[12] = read-out: Cytochrome P450 2C19 (Homo sapiens) (UniProt P33261); assay: CLD_CYP2C19_6hr: CellzDirect (CLD) Gene Expression Assay for xenobiotic metabolism (CYP2C19) at 6 hours (AID 2283678)
Procedure, shortened: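 CYP2C19 transcript induction was quantified by quantitative nuclease protection assay with chemiluminescent read-out, 6 h after dosing. Cells were primary human hepatocytes from two donor preparations, given fresh dosing solutions daily in 0.2% DMSO vehicle. Activity was relative to DMSO.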

[13] = read-out: xenobiotic metabolism (CYP1A2), CYP1A2 (gene 1544); assay: CLD_CYP1A2_6hr: CellzDirect (CLD) Gene Expression Assay for xenobiotic metabolism (CYP1A2) at 6 hours (AID 2283663);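 on AC50: potency is for induction meaning a rise in mRNA above DMSO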
Procedure, shortened: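 mRNA levels quantified by quantitative nuclease protection assay with chemiluminescence, 6 h after dosing human primary hepatocyte cultures (two donors) across several concentrations, vehicle 0.2% DMSO. Induction fitted upward versus DMSO; phase-contrast cytotoxicity annotated.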

[14] = read-out: xenobiotic metabolism (CYP1A1), CYP1A1 (gene 1543); assay: CLD_CYP1A1_24hr: CellzDirect (CLD) Gene Expression Assay for xenobiotic metabolism (CYP1A1) at 24 hours (AID 2283673);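 further: CYP1A1 mRNA level by quantitative nuclease protection with chemiluminescence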
Procedure, shortened: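 Transcript levels were read at 24 h by qNPA chemiluminescence in human liver primary cells. Cells got daily fresh dosing at multiple concentrations (vehicle 0.2% DMSO). Induction fitted upward against DMSO; phase-contrast cytotoxicity annotated.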

[15] = CLD_ACTIN_6hr: CellzDirect (CLD) Gene Expression Assay for Baseline Control (Actin) at 6 hours (AID 2283676);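 further: active means increased actin mRNA relative to DMSO vehicle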
Procedure, shortened: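 Baseline actin transcript level measured by qNPA (S1 nuclease protection, chemiluminescence) in human hepatocyte cultures 6 h after chemical exposure; 0.2% DMSO vehicle as reference, cytotoxicity noted from morphology.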

[16] = system: Thyroperoxidase (TPO), gene 54314; assay: CCTE_Simmons_AUR_rTPO: CCTE's Amplex UltraRed Assay for Thyroperoxidase (TPO) Inhibition, Simmons Lab (AID 2283662);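 further: potency for loss of signal meaning inhibition of peroxidase activity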
Procedure, shortened: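 Cell-free peroxidase activity assay using rat thyroid gland microsomes with excess H2O2 (300 uM) and 25 uM Amplex UltraRed. Compounds tested from 5 nM to 87.5 uM; fluorescence measured after 30 min at 37C, analysed relative to DMSO baseline.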

[17] = read-out: xenobiotic metabolism (CYP1A1), CYP1A1 (gene 1543); assay: CLD_CYP1A1_6hr: CellzDirect (CLD) Gene Expression Assay for xenobiotic metabolism (CYP1A1) at 6 hours (AID 2283661);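 on AC50: potency for transcript induction above DMSO vehicle baseline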
Procedure, shortened: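 Read-out 6 h post-dose: qNPA chemiluminescent quantitation of transcript induction against 0.2% DMSO. Cells were cultured primary human hepatocytes from two separate donor preparations; phase-contrast morphology annotated apparent cytotoxicity.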

[18] = read-out: ABC Transporter (ABCB11), ABCB11 (gene 8647); assay: CLD_ABCB11_6hr: CellzDirect (CLD) Gene Expression Assay for ABC Transporter (ABCB11) at 6 hours (AID 2283675);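 further: hits raise ABCB11 mRNA level so AC50 marks induction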
Procedure, shortened: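 Read-out was ABCB11 mRNA gain of signal by quantitative nuclease protection assay, relative to 0.2% DMSO vehicle, 6 h post-dose. Cells were primary human hepatocytes from two donors, treated across multiple concentrations; phase-contrast cytotoxicity noted yes/no.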

Measured: AC50

Sequence of Broad substrate specificity ATP-binding cassette transporter ABCG2 (Homo sapiens) (Q9UNQ0 whole entry, looked up): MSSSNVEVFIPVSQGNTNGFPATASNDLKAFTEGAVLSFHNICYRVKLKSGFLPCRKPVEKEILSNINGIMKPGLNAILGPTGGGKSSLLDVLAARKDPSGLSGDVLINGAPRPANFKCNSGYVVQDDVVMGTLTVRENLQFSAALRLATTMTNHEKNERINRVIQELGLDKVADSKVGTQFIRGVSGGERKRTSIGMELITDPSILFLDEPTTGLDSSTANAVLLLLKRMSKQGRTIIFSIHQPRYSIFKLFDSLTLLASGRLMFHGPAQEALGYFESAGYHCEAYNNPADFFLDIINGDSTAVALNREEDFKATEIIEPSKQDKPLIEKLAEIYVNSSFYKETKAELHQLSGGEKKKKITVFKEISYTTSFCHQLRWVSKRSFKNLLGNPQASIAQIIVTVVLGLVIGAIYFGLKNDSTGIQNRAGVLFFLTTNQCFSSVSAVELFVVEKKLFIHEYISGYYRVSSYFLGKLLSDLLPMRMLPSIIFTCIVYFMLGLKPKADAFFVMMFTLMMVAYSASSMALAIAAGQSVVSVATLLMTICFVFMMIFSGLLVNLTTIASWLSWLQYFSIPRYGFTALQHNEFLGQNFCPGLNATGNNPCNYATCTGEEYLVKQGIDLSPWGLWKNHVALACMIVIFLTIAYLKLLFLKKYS
Sequence of Cytochrome P450 2C19 (Homo sapiens) (P33261 whole entry, looked up): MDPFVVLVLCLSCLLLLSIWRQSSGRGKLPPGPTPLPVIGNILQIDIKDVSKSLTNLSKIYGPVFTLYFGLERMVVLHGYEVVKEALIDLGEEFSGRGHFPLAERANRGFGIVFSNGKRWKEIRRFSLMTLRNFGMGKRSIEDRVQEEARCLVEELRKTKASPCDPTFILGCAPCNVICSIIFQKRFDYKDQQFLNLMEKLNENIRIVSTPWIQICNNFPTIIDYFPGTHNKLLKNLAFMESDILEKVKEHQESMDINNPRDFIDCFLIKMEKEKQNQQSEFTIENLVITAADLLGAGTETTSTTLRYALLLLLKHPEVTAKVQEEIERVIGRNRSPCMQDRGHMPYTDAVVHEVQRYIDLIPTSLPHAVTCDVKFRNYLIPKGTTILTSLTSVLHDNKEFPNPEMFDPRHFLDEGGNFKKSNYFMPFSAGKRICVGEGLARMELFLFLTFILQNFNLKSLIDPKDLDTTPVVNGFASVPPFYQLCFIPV

CNC(=O)ON=C(SC)C(=O)N(C)C
not listed: [13] | [14] | [15] | [16] | [17] | [18]
inactive: all other assays above

CCCCOC(=O)[C@@H](C)Oc1ccc(Oc2ccc(C#N)cc2F)cc1
not listed: [4] | [5] | [6] | [16] | [17] | [18]
inactive: all other assays above

C[Si](Cn1cncn1)(c1ccc(F)cc1)c1ccc(F)cc1
active: [1] 11 µM | [11] 32.4 µM
inactive: [3] | [4] | [13] | [8] | [9] | [15]

COP(=O)(OC)C(O)C(Cl)(Cl)Cl (stereo unspecified)
inactive: [1] | [2] | [4] | [6] | [7] | [8] | [9] | [10]

C#CCC1=C(C)C(OC(=O)C2C(C=C(C)C)C2(C)C)CC1=O (stereo unspecified)
inactive: [3] | [4] | [13] | [6] | [7] | [9]
active: [16] 40.2 µM | [11] 1.08 µM

CC(C)=CC1C(C(=O)OCN2C(=O)C3=C(CCCC3)C2=O)C1(C)C (stereo unspecified)
active: [11] 5.94 µM
not listed: [2] | [8] | [12] | [14] | [15] | [16] | [18]
inactive: all other assays above

CCCCSP(=O)(SCCCC)SCCCC
active: [17] 2.38 µM | [13] 2.96 µM | [11] 1.9 µM
inactive: [1] | [3] | [4] | [5] | [7] | [9] | [18]

C#CC(C)(C)NC(=O)c1cc(Cl)cc(Cl)c1
active: [11] 4.15 µM
inactive: [2] | [3] | [4] | [17] | [7] | [9] | [14] | [10]

CCCOc1nn(C(=O)NS(=O)(=O)c2ccccc2C(=O)OC)c(=O)n1C
inactive: [2] | [4] | [6] | [7] | [9] | [10] | [11] | [12]
